# DT40 TDP1 CPT: growth inhibition of DT40 Tdp1-/-;hTDP1 cells with camptothecin (screen for TDP1 inhibitors). chicken DT40 Tdp1-/-;hTDP1 cells + 20 nM CPT, ATP luminescence, 48 h. Potency, µM (highest dose often 46.2 µM), inactives show at the highest dose activity change, negative = growth inhibition, hits mostly inhibitors. 12% of 420,000 active; further: potency means the concentration at half of the fitted maximal effect; on the % scale 0 is the no-effect control and ±100 the full control effect; nearly all actives have a fitted effect of over 55% in size
#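 Chicken DT40 Tdp1-/- cells complemented with human TDP1, 400 cells/well, exposed to compounds plus 20 nM camptothecin for at least 48 h at 37 C; viability read as ATP content by CellTiter-Glo luminescence.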
# SW480 rerep: DNA re-replication induction in SW480 cells; SW480 DNA re-replication, Hoechst DNA content imaging, 48 h; 1.8% of 340,000 active; Potency, µM (series often up to 46.1 µM), for the others: at the top dose re-replication activation, hits mostly activators; further: potency means the concentration at half of the fitted maximal effect; % of control where 0% means no effect; nearly all actives have a fitted effect of over 55% in size
#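 Compounds, transferred as 23 nL by pin tool, were incubated with cells for 48 hr; DNA content per nucleus was then quantified by Hoechst staining and fluorescence plate imaging.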
# MCF10A rereplic: induces DNA re-replication in MCF 10a normal breast cells | MCF 10A DNA re-replication, Hoechst nuclear intensity, 48 h | Potency, µM (titrated, usually from 46.1 µM), for the others: at the highest dose activity, positive = re-replication, most hits filed as activators | 2.9% of 350,000 active | AID 624296; further: potency means the concentration at half of the fitted maximal effect; % of control where 0% means no effect; nearly all actives have a fitted effect of over 50% in size
# DT40 TDP1 no CPT: qHTS for Inhibitors of human tyrosyl-DNA phosphodiesterase 1 (TDP1): qHTS in cells in absence of CPT. DT40 Tdp1-/- hTDP1 cells, no CPT, ATP luminescence, 48 h. Potency, µM (doses to about 46.2 µM), inactives show at the highest dose activity change, negative = growth inhibition, usual class: inhibitors. 15% of 420,000 active. AID 686978, 2013; further: potency means the concentration at half of the fitted maximal effect; on the % scale 0 is the no-effect control and ±100 the full control effect; nearly all actives have a fitted effect of over 55% in size
#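 Chicken DT40 Tdp1-/- cells complemented with human TDP1, screened without camptothecin (DMSO vehicle only), 400 cells/well. Compounds pin-transferred, cells incubated at 37 °C for at least 48 hr. Growth read as ATP-dependent luminescence (CellTiter-Glo, 30 min at RT).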
# IL-1B inflam inh: inflammasome signaling inhibition, IL-1 beta readout. activity change, % at 57.5 µM. THP-1 LPS/ATP IL-1B secretion, AlphaLISA, 16 h; active compounds read low. AID 743279. 4.7% of 360,000 active; in the data active means activity change below about -50%; inconclusive means mostly about -30% to -49%; further: on the % scale 0 is the no-effect control and ±100 the full control effect
#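 THP-1 cells pretreated 1 hr with compounds (up to 57.5 uM final), then stimulated with LPS (250 ng/mL final) plus ATP (1.25 mM final); secreted IL-1B measured by AlphaLISA after 16 hr, decreased signal indicating inhibition.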
# BCR signal inh: chronic active BCR signaling inhibition; ABC-DLBCL IkBa-CBG/CBR reporter, luminescence ratio, 4 h; Potency, µM (titrated, usually from 46.1 µM), inactives show top-dose activity change, negative = inhibition, hits mostly inhibitors; 0.05% of 340,000 active; AID 493014; active means well fitted inhibition curve with a large enough effect in the signal ratio, with a control signal flat, not every such curve was filed as active; inconclusive means small, poorly fitted or top-dose-only effect, or effect the other way, or a change in a side signal; the % refers to the signal ratio;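 further: potency means the concentration at half of the fitted maximal effect; plate controls were basal doxycycline-induced cells for no effect and cells given 10 µM MG132 for full effect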
#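 Cell line TMD8 (human ABC DLBCL), stably expressing tet-inducible CBG68-IkBa fusion and CBR; IMDM/0.5% FBS; cpd up to 46 uM; dox induction, 4 h, 37C/5% CO2; dual luminescence; green/red ratio; MG132 control.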
# * marks the source's active call; other numbers are inactive results; ? = inconclusive; . = not tested or not shown; [ ] = dose if it differs, or a comment. In the library only some 19% were active in any assay of this set; here they are far more common. Unless noted, the call rests on the fitted dose curve; in most records, active means well fitted curve in the direction sought with a large enough effect; inconclusive means small, poorly fitted or top-dose-only effect, or another doubt; inactive means no such curve, though single readings can be large; an effect the other way counts as inactive or inconclusive.
SMILES,DT40 TDP1 CPT,SW480 rerep,MCF10A rereplic,DT40 TDP1 no CPT,IL-1B inflam inh,BCR signal inh
O=C(CN1CCN(c2cccc(C(F)(F)F)c2)CC1)N(C1CCCC1)C1CCS(=O)(=O)C1 (configuration not stated),?,-4%,6%,?,8,1%
Fc1cccc(F)c1[B-](F)(F)F,?,?,1%,1%,-11,.
CCOc1ccc(CCNC(=O)Cn2c(=O)c3cccn3c3cccnc32)cc1,?,5%,0%,1%,-66*,7%
CCOC(=O)c1sc(NC(=O)C(CC)Sc2nnc3c4ccccc4n(CC)c3n2)nc1C (configuration not stated),6.5µM*,1%,0%,?,40,-12%
Cc1ccc(S(=O)(=O)N2C[C@H]3C(=O)C[C@@H](c4ccccc4C)N(S(=O)(=O)c4ccc(C)cc4)[C@H]3C[C@H]2c2ccccc2)cc1,-24%,.,.,-27%,-18,.
COCCN=C1N[C@@H](c2cccc(C(F)(F)F)c2)C(C(=O)OC)=C(C)N1Cc1ccccc1,13µM*,-2%,1%,10µM*,-56*,?
Cc1ccc(S(=O)(=O)N/N=C\C=C\c2ccccc2)cc1,-2%,?,?,-1%,-5,10%
CCCn1c(C)cc(C(=O)CSc2nnc3n(CCC)c(=O)c4ccccc4n23)c1C,.,.,.,.,.,-1%
Cn1c(=O)c2ncn(CC(=O)Nc3ccc(N4CCOCC4)cc3)c2n(C)c1=O,-2%,0%,3%,-1%,10,3%
CCOc1cc(-c2ccccc2)nc2c1CN(S(=O)(=O)c1ccc(C)cc1)C(c1cccc(Cl)c1)C2 (configuration not stated),?,.,.,9.2µM*,3,.
O=C(NCc1ccncc1)c1ccc(N2CCCC2)c([N+](=O)[O-])c1,?,-2%,-2%,18µM*,-3,?
O=C(O)c1ccc(O)c2ncccc12,.,.,.,.,.,-15%
CCCCN(CCCC)CC(O)c1cc(Cl)cc2c1-c1ccc(Cl)cc1/C2=C/c1ccc(Cl)cc1 (configuration not stated),3%,?,10%,-18%,.,.
CCN(C(=O)COC(=O)c1ccccc1Nc1ccccc1)c1c(N)n(Cc2ccccc2)c(=O)[nH]c1=O,?,?,?,?,-50*,.
Cc1ccc(Cn2c(=O)n(CC3CCC(C(=O)N4CCOCC4)CC3)c(=O)c3sccc32)cc1 (configuration not stated),21µM*,.,.,16µM*,.,.
CC(C)NC(=O)c1ccccc1-c1ccccc1,2%,-20%,0%,-1%,41,15%
COc1c(C)cccc1C(=O)NCc1ccc2c(c1)OCO2,-1%,21%,2%,-19%,2,-1%
CCOc1ccc(OCCC(=O)OCC(=O)N2CCN(S(=O)(=O)c3ccc(Cl)cc3)CC2)cc1,?,?,?,23µM*,-85*,?
Cc1ccc(Cl)cc1NC(=S)N(CCN(C)C)C(C)c1ccccn1 (configuration not stated),1%,-2%,-7%,0%,-73*,0%
COc1ccc(S(=O)(=O)NCC2CCCN(Cc3cn(C)nc3C)C2)cc1 (configuration not stated),1%,-9%,1%,5%,-9,-1%
Cc1ncoc1C(=O)N1CCCC(C(=O)Nc2cccc(-c3ccc(F)cc3)c2)C1 (configuration not stated),?,-6%,0%,18µM*,-9,?
Cc1[nH]n(-c2nc(-c3cccc([N+](=O)[O-])c3)cs2)c(=O)c1C,?,-3%,14%,21µM*,4,?
Cc1nnc2ccc(N3CCN(C(=O)c4ccccc4)CC3)nn12,6%,-9%,15%,-17%,16,1%
C[C@@]12C(=O)N(Cc3ccc(-c4ccccc4)cc3)CC(=O)N1[C@H](/C=C/c1ccccc1)[C@@H]1C(=O)N(c3ccccc3)C(=O)[C@@H]12,?,4%,?,23µM*,-7,1%
